Consider seven compounds from PubChem BioAssay (NCI).

Each structure is given as a SMILES string. Compounds without any hit were thinned out: in the full panel of roughly 83,000, 20% have a hit.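 How to read the values: 0–100, growth inhibition (40 = 60% inhibited); 0, no net growth; -100 to 0, cell death (-40 = 40% of starting cells died; -100 = all dead).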 Values without a mark were called inactive. The source made the active and inactive calls. The calls were made as follows: active = growth percent below 10; inactive = the rest.

Some test systems named below: NCI-H23 lung; NCI-H226 lung; NCI-H322M lung; HOP-62 NSCLC; NCI-H460 lung; HOP-92 NSCLC; NCI-H522 lung; A549/ATCC NSCLC; 786-0 renal; COLO 205 colon; DU-145 prostate; K-562 leukemia; MALME-3M melanoma; MDA-MB-231 breast; RXF 393 renal; SF-268 CNS; SF-295 CNS; SF-539 CNS; UACC-257 melanoma; M14 melanoma.
Holding throughout (test): NCI-60 one-dose screen, 48 h (100 = growth as untreated, 0 = no growth, -100 = all killed)
What all share (settings): 10 µM unless noted

For `CCN1CCN(c2nc(C)cc(N(CCCNc3ccnc4cc(Cl)ccc34)Cc3ccco3)n2)CC1`, the growth is 62.2% with NCI-H23 lung; 86.4% with NCI-H226 lung; 63.5% with NCI-H322M lung; 52.1% with HOP-62 NSCLC; 39.9% in the assay with NCI-H460 lung; 65.3% with HOP-92 NSCLC. The growth in the assay on NCI-H522 lung is 71.6%; in the assay on A549/ATCC NSCLC, 50.4%; in the assay on 786-0 renal, 64.8%; in the assay with COLO 205 colon, -21.2% (active); with DU-145 prostate, 55.5%; in the assay with K-562 leukemia, 8.16% (active). For the same compound, the growth is -6.8% (active) with MALME-3M melanoma; 11.6% in the assay with MDA-MB-231 breast; 48.5% with RXF 393 renal; 55.7% with SF-268 CNS; 51% in the assay on SF-295 CNS; -63.5% (active) in the assay on SF-539 CNS. In addition, the growth with UACC-257 melanoma is -2.43% (active); in the assay on M14 melanoma it was -76% (active).
For `O=[N+]([O-])c1ccc(N/N=C(\C(=N/Nc2ccc([N+](=O)[O-])cc2[N+](=O)[O-])c2ccccc2)c2ccccc2)c([N+](=O)[O-])c1`, the growth in the assay with NCI-H23 lung is 104%; with NCI-H226 lung, 93.5%; with NCI-H322M lung, 85.6%; in the assay on HOP-62 NSCLC, 89.5%; in the assay with NCI-H460 lung, 52.1%; with HOP-92 NSCLC it was 92.4%. The growth with NCI-H522 lung is 83.4%; with A549/ATCC NSCLC, 51.4%; in the assay with 786-0 renal, 90.5%; in the assay with COLO 205 colon, 43.8%; with DU-145 prostate it was 86.4%; with K-562 leukemia, 97.3%. In addition, the growth in the assay with MALME-3M melanoma was 65.6%; in the assay on MDA-MB-231 breast it was 94.2%; in the assay with RXF 393 renal it was 111%; in the assay with SF-268 CNS, 82.6%; in the assay with SF-295 CNS, 94.6%; in the assay with SF-539 CNS, 89.2%. The growth with UACC-257 melanoma is 95.2%; in the assay with M14 melanoma it was 100%.
Regarding `CC1(C)NC2=C(C(Nc3cccnc3)N1)C(c1ccc([N+](=O)[O-])cc1)C(C(=O)c1ccc(N=[N+]=[N-])cc1)O2` (stereo not given), the growth with NCI-H23 lung was 103%; in the assay with NCI-H226 lung, 105%; with NCI-H322M lung, 100%; in the assay on HOP-62 NSCLC it was 103%; with NCI-H460 lung, 95.4%; with HOP-92 NSCLC, 94%. Further, the growth in the assay with NCI-H522 lung was 96.7%; in the assay on A549/ATCC NSCLC, 104%; in the assay with 786-0 renal it was 100%; in the assay on COLO 205 colon, 109%; in the assay with DU-145 prostate, 106%; with K-562 leukemia it was 101%. The growth in the assay on MALME-3M melanoma was 99.2%; with MDA-MB-231 breast, 102%; in the assay on RXF 393 renal it was 112%; in the assay on SF-268 CNS, 101%; in the assay on SF-295 CNS, 104%; in the assay with SF-539 CNS, 102%. The growth with UACC-257 melanoma and in the assay with M14 melanoma was 104% throughout.
Consider `CN1CCN(CCOc2ccc(-c3cnc4c(-c5ccccc5F)cnn4c3)cc2)CC1`, for which the growth was 46.5% with NCI-H23 lung; 105% in the assay on NCI-H226 lung; 57.9% in the assay with NCI-H322M lung; 64.7% with HOP-62 NSCLC; -63.3% (active) in the assay with NCI-H460 lung; 2.22% (active) in the assay with HOP-92 NSCLC. Also, the growth with NCI-H522 lung is 66.8%; with A549/ATCC NSCLC it was 22.4%; in the assay with 786-0 renal, -73.5% (active); in the assay with COLO 205 colon it was -79.3% (active); in the assay on DU-145 prostate it was 60.9%; with K-562 leukemia, -50.3% (active). For the same compound, the growth with MALME-3M melanoma is 7.94% (active); with MDA-MB-231 breast, 29.2%; with RXF 393 renal, 50%; with SF-268 CNS it was 63.9%; in the assay with SF-295 CNS, 65%; in the assay on SF-539 CNS, 51.3%. The values for the growth in the assay with UACC-257 melanoma and in the assay on M14 melanoma were -7.9% (active) and -80.3% (active), respectively.
Take `COc1ccc(-c2cc(-c3cccs3)n(N=O)c(=O)c2C#N)cc1`: the growth in the assay with NCI-H23 lung is 89.1%; in the assay on NCI-H226 lung it was 99.8%; with NCI-H322M lung, 106%; in the assay with HOP-62 NSCLC, 93.8%; in the assay on NCI-H460 lung it was 102%; in the assay with HOP-92 NSCLC it was 63.8%. For the same compound, the growth is 93% in the assay on NCI-H522 lung; 100% in the assay on A549/ATCC NSCLC; 93.5% in the assay with 786-0 renal; 119% in the assay on COLO 205 colon; 119% in the assay with DU-145 prostate; 34.3% in the assay on K-562 leukemia. Further, the growth in the assay on MALME-3M melanoma is 127%; with MDA-MB-231 breast, 100%; with RXF 393 renal, 96.3%; in the assay on SF-268 CNS it was 110%; in the assay with SF-295 CNS, 102%; in the assay with SF-539 CNS it was 96.5%. Also, the growth was 101% in the assay with UACC-257 melanoma and 116% with M14 melanoma.
`COc1ccc2c(c1)c1nc3cc(C)c(C)cc3nc1n2CCN(C)C`: the growth in the assay on NCI-H23 lung is 1.6% (active); with NCI-H226 lung, 7.41% (active); in the assay on NCI-H322M lung, 3.67% (active); in the assay on HOP-62 NSCLC, 20.3%; with NCI-H460 lung, -22% (active); in the assay with HOP-92 NSCLC, 41%. Also, the growth is 6.94% (active) in the assay with NCI-H522 lung; -75% (active) in the assay with A549/ATCC NSCLC; -60.8% (active) with 786-0 renal; -23.8% (active) with COLO 205 colon; 11.9% in the assay with DU-145 prostate; -2.38% (active) in the assay on K-562 leukemia. The growth was -30.8% (active) in the assay on MALME-3M melanoma; -2.89% (active) with MDA-MB-231 breast; 13.2% in the assay on RXF 393 renal; 31.3% in the assay with SF-268 CNS; 4.6% (active) in the assay with SF-295 CNS; -13.2% (active) with SF-539 CNS. For the same compound, the growth in the assay with UACC-257 melanoma is 8.99% (active); with M14 melanoma, 4.45% (active).
`COc1cc(/C=N/NC(=S)NNC(=S)NC2CCCCC2)cc(OC)c1OC`: the growth with NCI-H23 lung was 97.4%; in the assay on NCI-H226 lung, 91.2%; with NCI-H322M lung it was 93.7%; with HOP-62 NSCLC it was 94.8%; with NCI-H460 lung it was 97.1%; in the assay with HOP-92 NSCLC, 91.2%. The growth is 89.3% in the assay with NCI-H522 lung; 100% in the assay with A549/ATCC NSCLC; 102% in the assay with 786-0 renal; 102% in the assay with COLO 205 colon; 92.5% in the assay on DU-145 prostate; 88.6% with K-562 leukemia. Moreover, the growth is 95.2% in the assay with MALME-3M melanoma; 77.2% with MDA-MB-231 breast; 95.6% in the assay with RXF 393 renal; 102% in the assay with SF-268 CNS; 98.7% in the assay on SF-295 CNS; 94.8% with SF-539 CNS. Further, the figures for the growth in the assay with UACC-257 melanoma and in the assay with M14 melanoma were 107% and 95.2%, respectively.
